# Test results reported in PubChem BioAssay (Tox21).
# Results filed as inconclusive are left out. A call without a number means that no potency is given here. Activity calls are given as the source filed them. Unless noted, the call rests on the fitted dose curve; in most records, active means well fitted curve in the direction sought with a large enough effect in the repeat runs; inconclusive means weak or mixed curves; inactive means no such curve, though single readings can be large; an effect the other way counts as inactive or inconclusive.
# Experiments:
# [1] = A CellTox Green Cytotoxicity Assay to monitor cytotoxicity in HepG2 cells - 8 hour (AID 1224890); further: nearly all actives have a fitted effect of over 45% in size; further: potency means the concentration at half of the fitted maximal effect
# How it was run: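 First, HepG2 cells (600/well) mixed with reagent were plated; second, after 5 h at 37 C they received compounds via pintool; third, fluorescence was measured at 0 h through 40 h at 8 h intervals.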
# [2] = qHTS assay to identify small molecule antagonists of the androgen receptor (AR) signaling pathway using the MDA cell line in the presence of 0.5 nM R1881 - cell viability counter screen (AID 1259242); further: nearly all actives have a fitted effect of over 45% in size
# How it was run: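 qHTS format. MDA-kb2 (MMTV-luc, AR/GR responsive) + cpd + 0.5 nM R1881 final, 16 hr 37C/0% CO2 → CellTiter-Fluor 30 min → fluorescence intensity.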
# [3] = qHTS assay to identify small molecule phospholipidosis (PLD) inducers (AID 1259344; active means well fitted curve in the direction sought with a large enough effect; an effect the other way counts as inactive or inconclusive)
# How it was run: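 Cells (HepG2, 900 per well) attach for 4 h, receive LipidTOX Red and compound together, incubate 24 h at 37 C, are fixed 30 min with paraformaldehyde/Hoechst, then imaged at one site per well.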
# [4] = qHTS assay to identify small molecule HDAC inhibitors (AID 1259364); further: potency means the concentration at half of the fitted maximal effect;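 further: wild-type HCT-116 cells with endogenous class I/II HDAC activity; nearly all actives have a fitted effect of over 45% in size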
# How it was run: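 Quantitative high-throughput format: overnight-seeded HCT-116 cells got compounds for 2 hr at 37C; HDAC-Glo I/II reagent added, 30 min RT, luminescence measured.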
# [5] = qHTS assay to identify small molecule agonists of the sonic hedgehog signaling (Shh) pathway - cell viability counter screen (AID 1259366); further: nearly all actives have a fitted effect of over 50% in size; further: potency means the concentration at half of the fitted maximal effect
# How it was run: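 Viability measured fluorometrically (CellTiter-Fluor, 1hr, 37C) in 3T3 Gli1-Luc reporter cells after 23hr compound exposure within a 24hr incubation at 37C/5% CO2.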
# [6] = qHTS assay to identify small molecule antagonists of the sonic hedgehog signaling (Shh) pathway - cell viability counter screen (AID 1259367); further: nearly all actives have a fitted effect of over 55% in size; further: potency means the concentration at half of the fitted maximal effect
# How it was run: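 Cytotoxicity was assessed in parallel with Shh reporter activity by measuring live-cell protease fluorescence (CellTiter-Fluor) in NIH/3T3 cells stably carrying Gli1-Luc, treated with compound under conditioned medium stimulation for 23 hr plus 1 hr reagent incubation.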
# [7] = qHTS assay to identify small molecule HDAC inhibitors - cell viability counter screen (AID 1259365); further: nearly all actives have a fitted effect of over 50% in size; further: potency means the concentration at half of the fitted maximal effect; on activity change, negative = cytotoxicity: series mostly up to about 92 µM
# How it was run: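 Viability readout: CellTiter-Glo luminescence. Wild-type HCT-116 cells, 2hr compound treatment following overnight attachment at 37 C.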
# [8] = qHTS assay to identify small molecule antagonists of the estrogen receptor alpha (ER-alpha) signaling pathway using the BG1 cell line in the presence of 0.1 nM 17-beta-estradiol - cell viability counter screen (AID 1259241); further: nearly all actives have a fitted effect of over 40% in size
# How it was run: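 The cell line endogenously expresses full-length ER-alpha and carries four EREs driving luciferase. Cells are cultured 5 days hormone-free, treated 22 hr with compounds and 0.1 nM estradiol, then viability is read by fluorescence.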
# [9] = target: Androgen receptor (Homo sapiens) (UniProt P10275); test: qHTS assay to identify small molecule antagonists of the androgen receptor (AR) signaling pathway using the MDA cell line in the presence of 0.5 nM R1881 (AID 1259243); further: nearly all actives have a fitted effect of over 50% in size
# How it was run: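 Antagonist mode quantitative HTS in MDA-kb2 MMTV-luciferase cells, agonist R1881 at 0.5 nM final, 16 hr exposure at 37C and 0% CO2, luminescent detection.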
# [10] = target: Estrogen receptor (Homo sapiens) (UniProt P03372); test: qHTS assay to identify small molecule antagonists of the estrogen receptor alpha (ER-alpha) signaling pathway using the BG1 cell line in the presence of 0.1 nM 17-beta-estradiol (AID 1259244); further: nearly all actives have a fitted effect of over 50% in size; further: potency means the concentration at half of the fitted maximal effect
# How it was run: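 Reporter is a stably transfected luciferase under four estrogen responsive elements in VM7Luc4E2 cells expressing native full-length ER-alpha; inhibition of 0.1 nM (final) 17beta-estradiol-driven signal over 22 h is read by luminescence.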
# Sequence of Estrogen receptor (Homo sapiens) (P03372 whole entry, looked up): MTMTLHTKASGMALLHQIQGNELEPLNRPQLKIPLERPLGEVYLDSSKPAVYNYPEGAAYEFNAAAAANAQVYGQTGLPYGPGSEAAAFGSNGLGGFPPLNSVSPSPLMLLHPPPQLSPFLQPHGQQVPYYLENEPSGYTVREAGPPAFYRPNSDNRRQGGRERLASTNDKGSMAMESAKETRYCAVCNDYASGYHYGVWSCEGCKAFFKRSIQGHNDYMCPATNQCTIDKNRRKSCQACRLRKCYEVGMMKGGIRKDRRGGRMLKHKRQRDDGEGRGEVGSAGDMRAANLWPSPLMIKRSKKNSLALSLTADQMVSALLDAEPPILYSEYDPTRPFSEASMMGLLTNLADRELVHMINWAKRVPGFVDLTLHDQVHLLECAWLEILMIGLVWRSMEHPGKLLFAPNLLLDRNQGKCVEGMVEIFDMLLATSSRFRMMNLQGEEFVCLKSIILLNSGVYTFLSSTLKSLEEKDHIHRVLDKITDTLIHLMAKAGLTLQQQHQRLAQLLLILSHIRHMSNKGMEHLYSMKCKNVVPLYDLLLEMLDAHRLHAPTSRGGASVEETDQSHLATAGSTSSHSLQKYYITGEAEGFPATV
# Sequence of Androgen receptor (Homo sapiens) (P10275 whole entry, looked up): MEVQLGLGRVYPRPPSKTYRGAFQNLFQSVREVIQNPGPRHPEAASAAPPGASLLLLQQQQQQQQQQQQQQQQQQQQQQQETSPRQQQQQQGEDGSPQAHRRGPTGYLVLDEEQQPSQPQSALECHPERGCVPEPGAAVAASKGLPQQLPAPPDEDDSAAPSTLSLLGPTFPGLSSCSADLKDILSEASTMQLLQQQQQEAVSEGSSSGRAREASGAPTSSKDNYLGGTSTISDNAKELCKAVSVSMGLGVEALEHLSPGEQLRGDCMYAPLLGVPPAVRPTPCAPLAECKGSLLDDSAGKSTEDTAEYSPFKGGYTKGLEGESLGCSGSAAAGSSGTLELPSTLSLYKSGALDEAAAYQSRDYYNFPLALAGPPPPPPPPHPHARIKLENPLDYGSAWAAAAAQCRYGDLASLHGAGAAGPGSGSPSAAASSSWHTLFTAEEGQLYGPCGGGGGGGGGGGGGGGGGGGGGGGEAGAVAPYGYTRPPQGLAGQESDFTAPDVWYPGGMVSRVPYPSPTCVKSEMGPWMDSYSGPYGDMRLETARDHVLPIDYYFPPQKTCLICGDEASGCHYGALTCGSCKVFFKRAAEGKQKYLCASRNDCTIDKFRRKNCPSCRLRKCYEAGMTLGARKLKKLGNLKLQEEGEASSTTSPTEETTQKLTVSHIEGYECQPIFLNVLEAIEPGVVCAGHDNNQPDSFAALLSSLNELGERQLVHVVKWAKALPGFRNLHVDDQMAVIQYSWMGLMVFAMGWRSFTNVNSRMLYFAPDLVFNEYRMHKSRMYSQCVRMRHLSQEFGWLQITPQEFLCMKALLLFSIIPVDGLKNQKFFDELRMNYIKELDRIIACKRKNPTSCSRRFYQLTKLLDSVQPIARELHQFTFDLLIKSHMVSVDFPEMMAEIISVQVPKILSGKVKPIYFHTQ
smiles,measurement,setting,value
O=C(CCCN1CC=C(n2c(=O)[nH]c3ccccc32)CC1)c1ccc(F)cc1,Potency,[1],inactive
same,Potency,[2],inactive
same,Potency,[3],inactive
same,Potency,[4],inactive
same,Potency,[5],inactive
same,Potency,[6],inactive
O=[N+]([O-])c1ccc(Nc2ccc(Nc3ccccc3)c(S(=O)(=O)O)c2)c([N+](=O)[O-])c1,Potency,[1],inactive
same,Potency,[4],inactive
same,Potency,[7],inactive
CC(CC1c2ccccc2CCc2ccccc21)CN(C)C (stereo unspecified),Potency,[1],inactive
same,Potency,[4],inactive
same,Potency,[5],inactive
same,Potency,[6],inactive
O=C=Nc1cccc(C(F)(F)F)c1,Potency,[8],inactive
same,Potency,[2],inactive
same,Potency,[9],inactive
same,Potency,[10],inactive
same,Potency,[4],inactive
same,Potency,[7],inactive
same,Potency,[5],inactive
same,Potency,[6],inactive
Cc1cc(=O)c2c(O)c3c(O)cc(=O)c4c3c3c(cc(O)c1c23)C(C)(C)C=4O,Potency,[1],4.65 µM (active)
same,Potency,[3],inactive
same,"activity change, negative = cytotoxicity",[7],2.88% [at 19 µM] (inactive)
same,"viability change, negative = cytotoxic",[5],17.6% [at 19 µM] (inactive)
same,"viability change, negative = cytotoxic",[6],-14.6% [at 19 µM] (inactive)
CC(=O)c1cc2ccccc2s1,Potency,[1],inactive
same,Potency,[2],inactive
same,Potency,[10],inactive
same,Potency,[4],inactive
same,Potency,[7],inactive
same,Potency,[5],inactive
same,Potency,[6],inactive
O=[N+]([O-])c1ccc(O/N=C/c2cc(Br)c(O)c(Br)c2)c([N+](=O)[O-])c1,Potency,[1],inactive
same,Potency,[10],30.5 µM (active)
same,Potency,[7],inactive
Cc1c(C)c2c(c(C)c1OC(=O)CCC(=O)OCCO)CC[C@@](C)(CCC[C@H](C)CCC[C@H](C)CCCC(C)C)O2,Potency,[1],inactive
same,Potency,[2],inactive
same,Potency,[10],inactive
same,Potency,[4],inactive
same,Potency,[7],inactive
same,Potency,[5],inactive
same,Potency,[6],inactive
C=C(C)C(=O)OCCOCCOC(=O)C(=C)C,Potency,[1],inactive
same,Potency,[2],inactive
same,Potency,[10],inactive
same,Potency,[4],inactive
same,Potency,[7],inactive
same,Potency,[5],inactive
same,Potency,[6],inactive
Cc1ccccc1N=C(N)Nc1ccccc1C,Potency,[1],inactive
same,Potency,[2],inactive
same,Potency,[10],inactive
same,Potency,[4],inactive
same,Potency,[5],inactive
O=C(OC(=O)c1ccccc1)c1ccccc1,Potency,[8],inactive
same,Potency,[2],inactive
same,Potency,[9],inactive
same,Potency,[10],inactive
same,Potency,[4],inactive
same,Potency,[7],inactive
same,Potency,[5],inactive
same,Potency,[6],inactive
O=C1c2ccccc2C(=O)N1CCc1noc(-c2ccc(CN3CCCCCC3)s2)n1,Potency,[1],31.8 µM (active)
same,Potency,[2],inactive
same,Potency,[4],inactive
same,Potency,[7],inactive
same,Potency,[5],inactive
same,Potency,[6],inactive
OCCOCC#CCOCCO,Potency,[1],inactive
same,Potency,[2],inactive
same,Potency,[10],inactive
same,Potency,[4],inactive
same,Potency,[7],inactive
same,Potency,[5],inactive
same,Potency,[6],inactive
C=C(C)CCCC(C)CCO (stereo unspecified),Potency,[1],inactive
same,Potency,[2],inactive
same,Potency,[10],inactive
same,Potency,[7],inactive
same,Potency,[5],inactive
same,Potency,[6],inactive
CC(C)=CCC/C(C)=C/CC/C(C)=C/C(=O)OCC(=O)[C@@]1(O)CC[C@H]2[C@@H]3CCC4=CC(=O)C=C[C@]4(C)[C@H]3[C@@H](O)C[C@@]21C,Potency,[1],inactive
same,Potency,[9],inactive
same,Potency,[10],26.6 µM (active)
same,Potency,[4],inactive
same,Potency,[7],inactive
same,Potency,[5],inactive
same,Potency,[6],inactive
O=C1c2ccccc2C(=O)C1c1ccc(Br)cc1,Potency,[8],inactive
same,Potency,[2],inactive
same,Potency,[9],inactive
same,Potency,[10],inactive
same,Potency,[3],inactive
same,Potency,[7],inactive
same,Potency,[5],inactive
same,Potency,[6],inactive
CCCCCC[C@@H](O)C/C=C\CCCCCCCC(=O)OCC(O)CO (stereo partly specified),Potency,[8],inactive
same,Potency,[2],inactive
same,Potency,[9],inactive
same,Potency,[10],inactive
same,Potency,[4],inactive
same,Potency,[5],inactive
same,Potency,[6],inactive
COc1ccccc1Oc1c(NS(=O)(=O)c2ccc(C(C)(C)C)cc2)nc(-c2ncccn2)nc1OCCO,Potency,[8],inactive
same,Potency,[2],inactive
same,Potency,[10],inactive
same,Potency,[3],inactive
same,Potency,[4],inactive
same,Potency,[7],inactive
same,Potency,[5],inactive
same,Potency,[6],26.6 µM (active)
CN1C[C@H](C(=O)N[C@]2(C)O[C@@]3(O)[C@@H]4CCCN4C(=O)[C@H](Cc4ccccc4)N3C2=O)C[C@@H]2c3cccc4[nH]cc(c34)C[C@H]21,Potency,[1],inactive
same,Potency,[2],inactive
same,Potency,[4],inactive
same,Potency,[6],inactive
CN1C(=O)N(c2ccccc2Br)Cc2cnc(Nc3ccc4c(c3)OCC(CO)O4)nc21 (stereo unspecified),Potency,[1],inactive
same,Potency,[10],48.6 µM (active)
same,Potency,[4],inactive
same,Potency,[7],inactive
same,Potency,[5],0.193 µM (active)
same,Potency,[6],1.72 µM (active)
CCN(CC)CCNC(=O)COc1ccc(OC)cc1,Potency,[8],inactive
same,Potency,[2],inactive
same,Potency,[10],inactive
same,Potency,[3],inactive
same,Potency,[4],inactive
same,Potency,[7],inactive
same,Potency,[5],inactive
same,Potency,[6],inactive
CCn1cc(C(=O)O)c(=O)c2cc(F)c(N3CCNCC3)cc21,Potency,[8],inactive
same,Potency,[2],inactive
same,Potency,[10],inactive
same,Potency,[3],inactive
same,Potency,[4],inactive
same,Potency,[7],inactive
same,Potency,[5],inactive
same,Potency,[6],inactive
CC1=C(CC=O)C(C)(C)CCC1,Potency,[1],inactive
same,Potency,[2],inactive
same,Potency,[4],inactive
same,Potency,[7],inactive
same,Potency,[5],inactive
same,Potency,[6],inactive
Cc1cc(O)ccc1O,Potency,[1],inactive
same,Potency,[2],inactive
same,Potency,[4],inactive
same,Potency,[7],inactive
same,Potency,[5],13.8 µM (active)
CCCCC(CC)COP(=O)(O)O (stereo unspecified),Potency,[1],inactive
same,Potency,[2],inactive
same,Potency,[10],inactive
same,Potency,[4],inactive
same,Potency,[7],inactive
same,Potency,[5],inactive
same,Potency,[6],inactive
O=c1cc(-c2ccccc2)oc2ccc3ccccc3c12,Potency,[8],inactive
same,Potency,[2],inactive
same,Potency,[9],inactive
same,Potency,[10],inactive
same,Potency,[4],0.137 µM (active)
same,Potency,[7],17.2 µM (active)
same,Potency,[5],inactive
same,Potency,[6],inactive
CC[C@]1(O)C[C@H]2CN(CCc3c([nH]c4ccccc34)[C@@](C(=O)OC)(c3cc4c(cc3OC)N(C=O)[C@H]3[C@@](O)(C(=O)OC)[C@H](OC(C)=O)[C@]5(CC)C=CCN6CC[C@]43[C@@H]65)C2)C1,Potency,[8],inactive
same,Potency,[2],inactive
same,Potency,[4],inactive
same,Potency,[7],inactive
Cc1ccc2c(Br)cc(Br)c(O)c2n1,Potency,[8],inactive
same,Potency,[2],inactive
same,Potency,[4],inactive
same,Potency,[7],inactive
same,Potency,[6],inactive
COC(=O)c1nc(Cl)c(Cl)nc1N,Potency,[8],inactive
same,Potency,[5],10.6 µM (active)
same,Potency,[6],5.31 µM (active)
